According to PubChem BioAssay AID1159580 (chemical genetic matrix, 2015):
The whole screen tested about 5,500 compounds, of which about 2,000 (36%) were called active. Not shown: some 18% with an inconclusive outcome. No stated cut-off is given here; in the data, active means normalized growth mostly below about 0.91 (no sharp cut-off); inconclusive means no clear call, values can overlap the other calls; inactive means mostly above about 0.92. The list shows a part of the results.

Experiment: chemical genetic growth profiling, strain panel (AID 1159580);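 further: tested at 20 µM; growth read once vehicle control cultures reached saturation at 30 °C; 1 = growth at the plate median or of vehicle wells; lower values mean less growth of the strain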
Settings: growth OD

Measured: normalized growth

CCOP(=S)(OCC)Oc1nc(Cl)c(Cl)cc1Cl
active: S. cerevisiae deletion strains, locus YLR221C, strain rsa3, active compounds read low 0.852 | S. cerevisiae deletion strains, locus YLR262C, strain YPT6 (second series), active compounds read low 0.724 | S. cerevisiae deletion strains, locus YLR320W, strain mms22, active compounds read low 0.828 | S. cerevisiae deletion strains, locus YMR205C, strain PFK2, active compounds read low 0.842 | S. cerevisiae deletion strains, locus YNL071W, strain lat1, active compounds read low 0.526 | S. cerevisiae deletion strains, locus YOR106W, strain vam3, active compounds read low 0.844 | S. cerevisiae deletion strains, locus YOR270C, strain vph1, active compounds read low 0.441
inactive: S. cerevisiae deletion strains, locus YJR075W, strain HOC1, active compounds read low 0.999 | S. cerevisiae deletion strains, locus YKL009W, strain mrt4, active compounds read low 1 | S. cerevisiae deletion strains, locus YKL068W, active compounds read low 0.99 | S. cerevisiae deletion strains, locus YKL085W, strain MDH1 (second series), active compounds read low 0.996 | S. cerevisiae deletion strains, locus YKL085W, strain MDH1, active compounds read low 0.996 | S. cerevisiae deletion strains, locus YKL160W, strain elf1, active compounds read low 0.974 | S. cerevisiae deletion strains, locus YKL190W, strain CNB1, active compounds read low 0.996 | S. cerevisiae deletion strains, locus YKR001C, strain vps1, active compounds read low 0.937 | S. cerevisiae deletion strains, locus YKR026C, strain gcn3, active compounds read low 0.957 | S. cerevisiae deletion strains, locus YKR091W, strain srl3, active compounds read low 0.948 | S. cerevisiae deletion strains, locus YLL001W, strain dnm1, active compounds read low 0.927 | S. cerevisiae deletion strains, locus YLL026W, active compounds read low 0.982 | S. cerevisiae deletion strains, locus YLL041C, strain sdh2, active compounds read low 0.954 | S. cerevisiae deletion strains, locus YLR027C, strain aat2, active compounds read low 0.967 | S. cerevisiae deletion strains, locus YLR039C, strain RIC1, active compounds read low 0.898 | S. cerevisiae deletion strains, locus YLR058C, strain SHM2, active compounds read low 0.998 | S. cerevisiae deletion strains, locus YLR102C, strain apc9, active compounds read low 0.986 | S. cerevisiae deletion strains, locus YLR258W, strain gsy2, active compounds read low 0.965 | S. cerevisiae deletion strains, locus YLR262C, strain YPT6, active compounds read low 0.945 | S. cerevisiae deletion strains, locus YLR268W, strain sec22, active compounds read low 0.986 | S. cerevisiae deletion strains, locus YLR330W, strain CHS5, active compounds read low 1 | S. cerevisiae deletion strains, locus YLR342W, strain FKS1 (second series), active compounds read low 1.05 | S. cerevisiae deletion strains, locus YLR342W, strain FKS1, active compounds read low 0.945 | S. cerevisiae deletion strains, locus YLR357W, strain rsc2, active compounds read low 0.932 | S. cerevisiae deletion strains, locus YLR370C, strain arc18, active compounds read low 0.981 | S. cerevisiae deletion strains, locus YLR371W, strain rom2, active compounds read low 0.999 | S. cerevisiae deletion strains, locus YLR384C, strain iki3, active compounds read low 0.989 | S. cerevisiae deletion strains, locus YLR418C, strain cdc73, active compounds read low 0.938 | S. cerevisiae deletion strains, locus YML016C, strain PPZ1, active compounds read low 1 | S. cerevisiae deletion strains, locus YML032C, strain rad52, active compounds read low 0.979 | S. cerevisiae deletion strains, locus YML120C, strain ndi1, active compounds read low 0.946 | S. cerevisiae deletion strains, locus YML124C, strain tub3, active compounds read low 0.99 | S. cerevisiae deletion strains, locus YMR058W, strain fet3, active compounds read low 0.921 | S. cerevisiae deletion strains, locus YMR078C, strain ctf18, active compounds read low 0.984 | S. cerevisiae deletion strains, locus YMR125W, strain sto1, active compounds read low 0.97 | S. cerevisiae deletion strains, locus YMR129W, active compounds read low 0.953 | S. cerevisiae deletion strains, locus YMR223W, strain ubp8, active compounds read low 0.988 | S. cerevisiae deletion strains, locus YMR231W, strain pep5, active compounds read low 0.968 | S. cerevisiae deletion strains, locus YMR263W, strain SAP30, active compounds read low 1.04 | S. cerevisiae deletion strains, locus YMR307W, strain GAS1, active compounds read low 0.873 | S. cerevisiae deletion strains, locus YNL067W, strain RPL9B, active compounds read low 1 | S. cerevisiae deletion strains, locus YNL128W, strain TEP1, active compounds read low 1.01 | S. cerevisiae deletion strains, locus YNL153C, strain GIM3, active compounds read low 1.01 | S. cerevisiae deletion strains, locus YNL209W, strain ssb2, active compounds read low 0.995 | S. cerevisiae deletion strains, locus YNL233W, strain BNI4, active compounds read low 0.993 | S. cerevisiae deletion strains, locus YNL248C, strain rpa49, active compounds read low 0.93 | S. cerevisiae deletion strains, locus YNL250W, strain rad50, active compounds read low 0.974 | S. cerevisiae deletion strains, locus YNL271C, strain bni1, active compounds read low 0.996 | S. cerevisiae deletion strains, locus YNL298W, strain CLA4, active compounds read low 0.983 | S. cerevisiae deletion strains, locus YNL307C, strain MCK1, active compounds read low 0.932 | S. cerevisiae deletion strains, locus YNL322C, strain KRE1 (second series), active compounds read low 0.943 | S. cerevisiae deletion strains, locus YNL322C, strain KRE1, active compounds read low 0.998 | S. cerevisiae deletion strains, locus YNR049C, strain mso1, active compounds read low 0.959 | S. cerevisiae deletion strains, locus YNR052C, strain pop2, active compounds read low 0.994 | S. cerevisiae deletion strains, locus YOL006C, strain TOP1, active compounds read low 0.861 | S. cerevisiae deletion strains, locus YOL012C, strain htz1 0.789 | S. cerevisiae deletion strains, locus YOL147C, strain pex11, active compounds read low 0.977 | S. cerevisiae deletion strains, locus YOR001W, strain rrp6, active compounds read low 0.986 | S. cerevisiae deletion strains, locus YOR061W, strain CKA2, active compounds read low 0.998 | S. cerevisiae deletion strains, locus YOR069W, strain VPS5, active compounds read low 0.997 | S. cerevisiae deletion strains, locus YOR070C, strain gyp1, active compounds read low 0.982 | S. cerevisiae deletion strains, locus YOR080W, strain dia2, active compounds read low 1 | S. cerevisiae deletion strains, locus YOR083W, strain WHI5, active compounds read low 0.923 | S. cerevisiae deletion strains, locus YOR136W, strain idh2, active compounds read low 0.992 | S. cerevisiae deletion strains, locus YOR144C, strain elg1, active compounds read low 0.987 | S. cerevisiae deletion strains, locus YOR184W, strain ser1, active compounds read low 0.99 | S. cerevisiae deletion strains, locus YOR265W, strain rbl2, active compounds read low 0.976 | S. cerevisiae deletion strains, locus YOR290C, strain snf2, active compounds read low 0.941 | S. cerevisiae deletion strains, locus YOR316C, strain cot1, active compounds read low 0.991 | S. cerevisiae deletion strains, locus YPL051W, strain arl3, active compounds read low 0.974 | S. cerevisiae deletion strains, locus YPL055C, strain LGE1, active compounds read low 1.04 | S. cerevisiae deletion strains, locus YPL078C, strain atp4, active compounds read low 0.97 | S. cerevisiae deletion strains, locus YPL106C, strain sse1, active compounds read low 0.933 | S. cerevisiae deletion strains, locus YPL240C, strain hsp82, active compounds read low 0.979 | S. cerevisiae deletion strains, locus YPL241C, strain CIN2, active compounds read low 1 | S. cerevisiae deletion strains, locus YPR119W, strain clb2, active compounds read low 0.974 | S. cerevisiae deletion strains, locus YPR141C, strain kar3, active compounds read low 0.986 | S. cerevisiae deletion strains, locus YPR163C, strain tif3, active compounds read low 1.02 | S. cerevisiae deletion strains, locus YPR167C, strain met16, active compounds read low 0.99 | S. cerevisiae deletion strains, strain wtn01, active compounds read low 0.991 | S. cerevisiae strains, strain wild type, active compounds read low 0.995
